Drawing on PubChem BioAssay (NCI), this text covers growth for eight compounds.

Test systems include NCI-H23 lung; NCI-H226 lung; NCI-H322M lung; HOP-62 NSCLC; NCI-H460 lung; HOP-92 NSCLC; NCI-H522 lung; A549/ATCC NSCLC; 786-0 renal; COLO 205 colon; DU-145 prostate; K-562 leukemia; MALME-3M melanoma; MDA-MB-231 breast; RXF 393 renal; SF-268 CNS; SF-295 CNS; SF-539 CNS; UACC-257 melanoma; M14 melanoma.
Holding throughout (test): NCI-60 one-dose screen, 48 h (100 = growth as untreated, 0 = no growth, -100 = all killed)
Common to all, as to settings: 10 µM unless noted

Molecules are shown by their SMILES. The panel holds about 83,000 compounds, 20% with a hit somewhere; the sample as a whole holds those more often.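 Method: cells in 96-well plates; compound added at one concentration; 48 h incubation; percent growth measured; values under 10 scored active.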 Unmarked numbers belong to inactive results. The source made the active and inactive calls.

For the compound `N#Cc1c(N)n(C2OC(CO)C(O)C2O)c2ncnc(N)c12` (stereo not given), the growth is -8.8% (active) in the assay with NCI-H23 lung; 12.1% with NCI-H226 lung; -27.6% (active) in the assay on NCI-H322M lung; -12.7% (active) in the assay with HOP-62 NSCLC; 0.304% (active) with NCI-H460 lung; -21.3% (active) in the assay with HOP-92 NSCLC. Also, the growth is -56.1% (active) with NCI-H522 lung; 1.3% (active) in the assay with A549/ATCC NSCLC; -7.63% (active) in the assay with 786-0 renal; -32.8% (active) with COLO 205 colon; -9.06% (active) in the assay with DU-145 prostate; -28.6% (active) in the assay with K-562 leukemia. Also, the growth with MALME-3M melanoma was -25.7% (active); in the assay on MDA-MB-231 breast, 14.3%; with RXF 393 renal, -77.1% (active); in the assay with SF-268 CNS it was -18.8% (active); in the assay with SF-295 CNS, 4.21% (active); in the assay with SF-539 CNS it was -53.1% (active). In addition, the values for the growth in the assay with UACC-257 melanoma and in the assay on M14 melanoma were -37.8% (active) and -52% (active), respectively.

`O=C(O)Cn1ccc2ccccc21`: the growth in the assay on NCI-H23 lung was 100%; in the assay with NCI-H226 lung, 110%; in the assay with NCI-H322M lung it was 100%; in the assay on HOP-62 NSCLC, 79.9%; in the assay on NCI-H460 lung, 103%; in the assay with HOP-92 NSCLC it was 88.2%. For the same compound, the growth in the assay with NCI-H522 lung was 77.7%; in the assay with A549/ATCC NSCLC it was 99.4%; with 786-0 renal it was 101%; with COLO 205 colon, 153%; in the assay on DU-145 prostate, 119%; in the assay with K-562 leukemia, 93.4%. Moreover, the growth with MALME-3M melanoma is 96.7%; in the assay on MDA-MB-231 breast it was 88.8%; with RXF 393 renal it was 114%; in the assay with SF-268 CNS, 115%; in the assay on SF-295 CNS it was 113%; in the assay on SF-539 CNS, 92.8%. Besides, the growth in the assay with UACC-257 melanoma is 113%; in the assay with M14 melanoma it was 93.2%.

With `COc1ccc(OC)c(Nc2nc(-c3c(C)nc4sccn34)cs2)c1`, the growth in the assay on NCI-H23 lung was 69.7%; in the assay on NCI-H226 lung, 65.7%; in the assay on NCI-H322M lung, 93.7%; in the assay with HOP-62 NSCLC, 75.7%; in the assay with NCI-H460 lung it was 62.4%; in the assay with HOP-92 NSCLC, 97.6%. The growth in the assay with NCI-H522 lung was 78.6%; with A549/ATCC NSCLC, 74.6%; in the assay on 786-0 renal it was 101%; in the assay on COLO 205 colon it was 100%; in the assay with DU-145 prostate it was 81.7%; in the assay on K-562 leukemia, 27.8%. Moreover, the growth in the assay with MALME-3M melanoma is 88.9%; with MDA-MB-231 breast it was 71.1%; in the assay on RXF 393 renal it was 83.5%; in the assay with SF-268 CNS, 102%; in the assay on SF-295 CNS it was 52.8%; in the assay with SF-539 CNS, 75.7%. For the same compound, the growth with UACC-257 melanoma is 81%; with M14 melanoma it was 78.6%.

As for `CC[C@H](Nc1nc(C)nc(N)c1C#N)c1nc2cccc(NCc3ccc(C(=O)NO)cc3)c2c(=O)n1-c1ccccc1`, the growth with NCI-H23 lung was -17.5% (active); in the assay on NCI-H226 lung it was -3.97% (active); in the assay on NCI-H322M lung, 24.5%; with HOP-62 NSCLC it was 10.1%; in the assay with NCI-H460 lung, 2.36% (active); in the assay on HOP-92 NSCLC, -1.54% (active). The growth in the assay with NCI-H522 lung was -36.4% (active); in the assay with A549/ATCC NSCLC it was -31% (active); in the assay with 786-0 renal, 5.71% (active); in the assay with COLO 205 colon it was 0.926% (active); in the assay on DU-145 prostate it was 11.2%; in the assay on K-562 leukemia it was 2.24% (active). Besides, the growth was 2.94% (active) in the assay with MALME-3M melanoma; 14.7% in the assay on MDA-MB-231 breast; -27.2% (active) with RXF 393 renal; 12.3% in the assay on SF-268 CNS; 21.5% with SF-295 CNS; 14.6% with SF-539 CNS. In addition, the growth in the assay with UACC-257 melanoma is -3.98% (active); in the assay with M14 melanoma, 8.71% (active).

As to `N#Cc1c(NN)n(C2OC(CO)C(O)C2O)c2ncnc(N)c12` (stereo not given), the growth in the assay with NCI-H23 lung is 2.93% (active); with NCI-H226 lung, 25.7%; in the assay on NCI-H322M lung, -19.8% (active); in the assay with HOP-62 NSCLC, -0.156% (active); in the assay on NCI-H460 lung, -13.4% (active); in the assay on HOP-92 NSCLC, -18.9% (active). The growth in the assay with NCI-H522 lung is -57% (active); with A549/ATCC NSCLC it was 6.43% (active); in the assay on 786-0 renal, 26.1%; with COLO 205 colon it was -32.7% (active); in the assay with DU-145 prostate, -0.273% (active); with K-562 leukemia it was -46.1% (active). The growth is -9.07% (active) in the assay on MALME-3M melanoma; 15.2% with MDA-MB-231 breast; -53.1% (active) with RXF 393 renal; 15.1% in the assay with SF-268 CNS; 56.9% in the assay on SF-295 CNS; -5.9% (active) with SF-539 CNS. Besides, the growth was -26.3% (active) in the assay on UACC-257 melanoma and -18.3% (active) with M14 melanoma.

Regarding `CC(=O)OC1Oc2cc(C)c(C)cc2-c2oc(=O)c(-c3ccc(F)cc3)cc21` (stereo not given), the growth with NCI-H23 lung was 65.2%; in the assay on NCI-H226 lung it was 102%; with NCI-H322M lung, 113%; in the assay with HOP-62 NSCLC, 77.8%; in the assay on NCI-H460 lung, 38%; in the assay on HOP-92 NSCLC, 80%. The growth in the assay with NCI-H522 lung is 14.7%; in the assay on A549/ATCC NSCLC, 52.5%; in the assay on 786-0 renal it was 56.3%; in the assay on COLO 205 colon, 79.2%; in the assay on DU-145 prostate it was 75.8%; with K-562 leukemia, 6.83% (active). The growth in the assay on MALME-3M melanoma was 65.3%; in the assay with MDA-MB-231 breast it was 77.7%; in the assay on RXF 393 renal, -1.93% (active); in the assay with SF-268 CNS it was 55.5%; with SF-295 CNS it was 80.5%; in the assay on SF-539 CNS, 72.7%. Besides, the growth in the assay on UACC-257 melanoma is 96%; with M14 melanoma, 38.5%.

Take `Cc1cc(C)c(C#N)c(SCC(=O)c2sc3c(C#N)c(C)cc(C)[n+]3c2[O-])n1`: the growth in the assay with NCI-H23 lung was 39.4%; with NCI-H226 lung, 46.3%; in the assay with NCI-H322M lung, 29%; in the assay with HOP-62 NSCLC, 17%; in the assay with NCI-H460 lung, 6.25% (active); in the assay on HOP-92 NSCLC, 51.8%. For the same compound, the growth in the assay with NCI-H522 lung is -31.1% (active); with A549/ATCC NSCLC, 19.9%; in the assay with 786-0 renal, 30.6%; with COLO 205 colon, 5.03% (active); with DU-145 prostate, -6.34% (active); with K-562 leukemia it was 5.26% (active). Moreover, the growth in the assay with MALME-3M melanoma was 17.5%; in the assay on MDA-MB-231 breast it was 15.2%; in the assay with RXF 393 renal, -21.5% (active); with SF-268 CNS, 22.9%; in the assay with SF-295 CNS it was -52.3% (active); with SF-539 CNS, -11.3% (active). In addition, the growth was 51.9% in the assay with UACC-257 melanoma and 12.2% in the assay on M14 melanoma.

In the case of `COc1cc2nccc(Oc3ccc(NC(=O)C4(C(=O)Nc5ccc(F)cc5)CC4)cc3)c2cc1Oc1ccc(N)cn1`, the growth was 49.3% in the assay with NCI-H23 lung; 36.5% in the assay on NCI-H226 lung; 49.4% in the assay on NCI-H322M lung; 51.2% with HOP-62 NSCLC; 31% in the assay with NCI-H460 lung; -11.5% (active) in the assay on HOP-92 NSCLC. Moreover, the growth is 51.3% in the assay with NCI-H522 lung; 22.7% with A549/ATCC NSCLC; 39.1% with 786-0 renal; 8.91% (active) in the assay with COLO 205 colon; 49.5% in the assay with DU-145 prostate; 3.07% (active) with K-562 leukemia. Further, the growth with MALME-3M melanoma was 43.1%; with MDA-MB-231 breast, 42.7%; in the assay on RXF 393 renal, 11.5%; in the assay with SF-268 CNS, 36.8%; in the assay on SF-295 CNS it was 0.157% (active); in the assay on SF-539 CNS it was 5.06% (active). In addition, the results for the growth in the assay on UACC-257 melanoma and in the assay on M14 melanoma were 34% and 39.8%, respectively.
